Here are results for 18 molecules from PubChem BioAssay (EPA / NIEHS).

Read-out in experiment [1]: Human Leukocyte Antigen - DR isotype (HLADR), HLA-DRA (gene 3122)
The experiment in a line: BSK_CASM3C_HLADR: BioMAP Diversity Plus: CASM3C Assay for Human Leukocyte Antigen - DR isotype (HLADR) Biomarker Activity (AID 2283043).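 Note: cell-surface HLA-DR protein level quantified by ELISA.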 The conditions noted are these: primary human coronary artery smooth muscle cells; actives raise or lower the signal.

Read-out in experiment [2]: Macrophage colony-stimulating factor (MCSF), CSF1 (gene 1435)
Put plainly: BSK_CASM3C_MCSF: BioMAP Diversity Plus: CASM3C Assay for Macrophage colony-stimulating factor (MCSF) Biomarker Activity (AID 2283044).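 Note: M-CSF protein amount quantified by ELISA after 24 h exposure.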 The following applies: primary human coronary artery smooth muscle cells; actives raise or lower the signal.

Read-out in experiment [3]: Low-density lipoprotein receptor (LDLR), LDLR (gene 3949)
The experiment in a line: BSK_CASM3C_LDLR: BioMAP Diversity Plus: CASM3C Assay for Low-density lipoprotein receptor (LDLR) Biomarker Activity (AID 2283045).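 Note: LDLR protein level on the cell surface quantified by ELISA.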 The conditions noted are these: primary human coronary artery smooth muscle cells; actives raise or lower the signal.

Read-out in experiment [4]: Monocyte Chemoattractant Protein-1 (MCP1), CCL2 (gene 6347)
The experiment in a line: BSK_CASM3C_MCP1: BioMAP Diversity Plus: CASM3C Assay for Monocyte Chemoattractant Protein-1 (MCP1) Biomarker Activity (AID 2283046).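 Note: MCP-1 level quantified by ELISA 24 h after dosing.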 The conditions noted are these: primary human coronary artery smooth muscle cells; actives raise or lower the signal.

A short description of experiment [5]: BSK_CASM3C_Proliferation: Cell Proliferation Assessment in the BioMAP Diversity Plus: CASM3C Assay (AID 2283047).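 Note: sulforhodamine B total protein stain as relative cell number at 560 nm; sub-confluent cells exposed 48 h before staining; fitted both ways against DMSO so gain or loss of cell number.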 The following applies: primary human coronary artery smooth muscle cells.
Read-out in experiment [6]: Monokine induced gamma interferon (MIG), CXCL9 (gene 4283)
The experiment in a line: BSK_CASM3C_MIG: BioMAP Diversity Plus: CASM3C Assay for Monokine induced gamma interferon (MIG) Biomarker Activity (AID 2283048).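 Note: MIG protein level measured by ELISA.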 The conditions noted are these: primary human coronary artery smooth muscle cells; actives raise or lower the signal.

Read-out in experiment [7]: serum amyloid A (SAA), SAA1 (gene 6288)
Put plainly: BSK_CASM3C_SAA: BioMAP Diversity Plus: CASM3C Assay for serum amyloid A (SAA) Biomarker Activity (AID 2283049).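 Note: SAA protein level quantified by ELISA.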 The following applies: primary human coronary artery smooth muscle cells; actives raise or lower the signal.

Experiment [8] in a line: BSK_CASM3C_SRB: Viability Assessment in the BioMAP Diversity Plus: CASM3C Assay (AID 2283050).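 Note: total protein by SRB staining as cytotoxicity measure in parallel cultures; cells exposed to compound for 24 h.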 The conditions noted are these: primary human coronary artery smooth muscle cells.
Read-out in experiment [9]: Thrombomodulin, THBD (gene 7056)
Put plainly: BSK_CASM3C_Thrombomodulin: BioMAP Diversity Plus: CASM3C Assay for Thrombomodulin Biomarker Activity (AID 2283051).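 Note: thrombomodulin protein level measured by ELISA 24 h after dosing.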 The conditions noted are these: primary human coronary artery smooth muscle cells; actives raise or lower the signal.

Read-out in experiment [10]: Tissue Factor, F3 (gene 2152)
Put plainly: BSK_CASM3C_TissueFactor: BioMAP Diversity Plus: CASM3C Assay for Tissue Factor Biomarker Activity (AID 2283052).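 Note: cell surface tissue factor protein level read by ELISA.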 The following applies: primary human coronary artery smooth muscle cells; actives raise or lower the signal.

“And” between values parts separate entries of the source, which are not always exact repeats. Equal values may be shown once. More than one record can exist for a structure, and the calls need not agree. The source made the active and inactive calls. Rule for the calls: active = hit-call score of the fitted dose curve at least 0.9, where 1 is the maximum; inactive = score below 0.9.

Take `COc1ccc2nc(N)sc2c1`: the result in experiment [1], in experiment [2], in [3], in experiment [4], in [5] and in experiment [6] was inactive. Further, the result in [7], in [8], in experiment [9] and in [10] was inactive.
Take `O=Nc1ccc(O)cc1`: the outcome in experiment [1], in experiment [2], in experiment [3], in experiment [4], in [5] and in experiment [6] was inactive. Also, the result in experiment [7], in [8], in experiment [9] and in experiment [10] was inactive.
For `S=C(NC1CCCCC1)NC1CCCCC1`, the result in [1], in experiment [2], in [3], in experiment [4], in experiment [5] and in [6] was inactive. Moreover, the result in experiment [7], in [8] and in experiment [10] was inactive. Moreover, the concentration at half-maximal activity (AC50) (usually the concentration at which the activity in the assay is half-maximal) in experiment [9] is 20 µM (active).
Turning to `CCCCC(CC)COCC1CO1` (configuration not stated), the result in experiment [1], in [2], in experiment [3], in [4], in experiment [5] and in experiment [6] was inactive. For the same molecule, the result in [7], in experiment [8], in experiment [9] and in experiment [10] was inactive.
Regarding `C=C[Si](OC(C)=O)(OC(C)=O)OC(C)=O`, the result in experiment [1], in [2], in [3], in [4], in [5] and in experiment [6] was inactive. Moreover, the outcome in experiment [7], in [8], in experiment [9] and in [10] was inactive. For the same molecule, in [3], the AC50 was 1.25 µM (active).
For the molecule `C=CC=CC=CCCCCC`, the half-maximal activity concentration (AC50) in experiment [1] and in [5] was 5 µM (active) each time. Besides, the outcome in [2], in [3], in experiment [4], in experiment [6], in [7] and in [8] was inactive. The outcome in experiment [9] and in [10] was inactive.
Turning to `CCO[Si](C)(OCC)OCC`, the outcome in experiment [1], in experiment [2], in [3], in [4], in [5] and in experiment [6] was inactive. The result in [7], in experiment [8], in experiment [9] and in experiment [10] was inactive.
`CCO[Si](CCCN=C=O)(OCC)OCC`: the result in [1], in experiment [2], in [3], in experiment [4], in [5] and in experiment [6] was inactive. Further, the result in [7], in experiment [8], in [9] and in [10] was inactive.
With `O=C(c1ccc(O)cc1)c1ccc(O)cc1O`, the outcome in experiment [1], in experiment [2], in [3], in experiment [4], in experiment [6] and in experiment [7] was inactive. The result in [8], in experiment [9] and in experiment [10] was inactive. Further, the AC50 in experiment [5] was 15.7 µM (active) and 10.5 µM (active).
With `O=C(Nc1ccccc1SSc1ccccc1NC(=O)c1ccccc1)c1ccccc1`, the AC50 was 5.29 µM (active) in experiment [1], 5.1 µM (active) in experiment [5], 5.22 µM (active) in experiment [7] and 5.27 µM (active) in [9]. The outcome in experiment [2], in experiment [3], in [4], in [6], in [8] and in experiment [10] was inactive.
`CC(C)C(=O)C(C)C`: the result in experiment [1], in experiment [2], in [3], in [4], in experiment [5] and in experiment [6] was inactive. In addition, the result in experiment [7], in experiment [8], in experiment [9] and in experiment [10] was inactive.
For `CC1OC1C1CCC2(C)OC2C1` (configuration not stated), the result in experiment [1], in [2], in experiment [3], in [4], in experiment [5] and in [6] was inactive. For the same molecule, the outcome in experiment [7], in [8], in [9] and in experiment [10] was inactive.
On to `COCc1c(C(C)C)nc(C(C)C)c(/C=C/[C@@H](O)C[C@@H](O)CC(=O)O)c1-c1ccc(F)cc1`, for which the outcome in [1], in [2], in experiment [3], in experiment [4], in experiment [6] and in experiment [7] was inactive. Also, the outcome in experiment [8] was inactive. The AC50 in experiment [5] was 0.056 µM (active); in experiment [9] it was 0.00777 µM (active); in [10] it was 0.00777 µM (active).
Regarding `CCCCCCCCCCCCCCCC[N+](C)(C)CC`, the half-maximal activity concentration (AC50) in experiment [1] was 2.97 µM (active); in experiment [2] it was 1.93 µM (active); in experiment [3], 2.94 µM (active); in experiment [4], 3.54 µM (active); in experiment [5], 1.61 µM (active); in experiment [6] it was 6.02 µM (active). Moreover, the AC50 in [7] is 2.61 µM (active); in [8] it was 1.88 µM (active); in [10], 2.19 µM (active). Besides, in [9], the outcome was inactive.
On to `C=CCOCC(O)CCl` (configuration not stated), for which the result in experiment [1], in experiment [2], in experiment [3], in experiment [4], in experiment [5] and in experiment [6] was inactive. In addition, the outcome in experiment [7], in experiment [8], in experiment [9] and in [10] was inactive.
For the molecule `CCCCC(CC)COC(=O)c1ccccc1O` (configuration not stated), the outcome in [1], in experiment [2], in experiment [3], in experiment [4], in [5] and in experiment [6] was inactive. Further, the outcome in [7], in [8], in experiment [9] and in experiment [10] was inactive.
On to `CCOC(=O)c1ccccc1C(=C1C=C(Br)C(=O)C(Br)=C1)c1cc(Br)c(O)c(Br)c1`, for which the result in [1], in experiment [2], in experiment [3], in [7], in experiment [8] and in experiment [10] was inactive. For the same molecule, the half-maximal activity concentration (AC50) was 17.4 µM (active) and 20 µM (active) in [4]; 20.3 µM (active) and 22.1 µM (active) in experiment [5]; 19.4 µM (active) and 22.2 µM (active) in [6]; 15.8 µM (active) and 20.4 µM (active) in experiment [9].
For `c1ccc2c(c1)ccc1cc3c(ccc4ccccc43)cc12`, the result in experiment [1], in experiment [2], in [3], in experiment [4], in experiment [5] and in experiment [6] was inactive. Moreover, the outcome in experiment [7], in experiment [8], in experiment [9] and in experiment [10] was inactive. For the same molecule, the AC50 in experiment [9] is 0.0962 µM (active).
